Assay results reported in PubChem BioAssay (EPA / NIEHS).
Where a structure was tested more than once in an assay, its records may differ in their call. Activity calls are given as the source filed them. The calls were made as follows: active = hit-call score of the fitted dose curve at least 0.9, where 1 is the maximum; inactive = score below 0.9.

Legend:
[1] = molecular target: Nuclear respiratory factor 1 (Homo sapiens) (UniProt Q16656); assay: ATG_NRF1_CIS: Attagene CIS-FACTORIAL HepG2 Assay for human Nuclear Respiratory Factor 1 (NRF1) Orphan Gene (AID 2282987); details: HepG2 NRF1 cis-element reporter, Attagene multiplex; actives raise or lower the signal
Nuclear respiratory factor 1 (Homo sapiens), sequence (Q16656 whole entry, looked up, the tested form may be a part): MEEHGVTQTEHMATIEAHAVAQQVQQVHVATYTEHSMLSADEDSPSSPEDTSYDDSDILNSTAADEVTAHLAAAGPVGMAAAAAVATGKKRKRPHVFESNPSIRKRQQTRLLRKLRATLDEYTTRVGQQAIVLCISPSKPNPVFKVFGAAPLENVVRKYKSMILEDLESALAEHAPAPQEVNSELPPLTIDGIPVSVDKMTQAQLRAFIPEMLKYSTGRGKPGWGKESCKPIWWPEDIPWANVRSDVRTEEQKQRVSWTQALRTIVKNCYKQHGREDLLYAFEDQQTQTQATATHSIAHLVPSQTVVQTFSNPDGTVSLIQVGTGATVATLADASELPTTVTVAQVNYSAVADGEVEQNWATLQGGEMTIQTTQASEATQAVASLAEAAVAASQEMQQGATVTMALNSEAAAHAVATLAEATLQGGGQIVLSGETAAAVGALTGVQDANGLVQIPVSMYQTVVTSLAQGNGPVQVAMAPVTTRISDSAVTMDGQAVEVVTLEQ
Summary of the method: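 Fluorescence intensity of labelled reporter cDNA fragments, resolved by capillary electrophoresis, served as readout for NRF1 cis-element activity. Transiently transfected HepG2 cells were dosed for 24 hours; activity in either direction was fitted against DMSO negative control.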

[2] = ATG_NFI_CIS: Attagene CIS-FACTORIAL HepG2 Assay for human Nuclear Factor I (NFI) (AID 2282989); details: HepG2 cis-regulatory reporter, NFI response element transcription; actives raise or lower the signal
Summary of the method: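 HepG2, transient MRTU, 24 h exposure; RNA→cDNA→PCR→FAM label→HpaI→CE fluorescence. Bidirectional fit, DMSO = baseline.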

[3] = ATG_NF_kB_CIS: Attagene CIS-FACTORIAL HepG2 Assay for human Nuclear Factor Kappa B (NF-kB) (AID 2282991); details: HepG2 Attagene cis-factorial NF-kB reporter mRNA; actives raise or lower the signal
Summary of the method: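 Endogenous transcription factor activity in HepG2 was captured via cis-regulated reporter constructs; after 24 h dosing, reporter mRNA was reverse-transcribed, amplified, fluorescently labelled and sized by capillary electrophoresis, with activity fitted bidirectionally relative to DMSO.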

[4] = ATG_NRF2_ARE_CIS: Attagene CIS-FACTORIAL HepG2 Assay for human Nuclear Factor Erythroid 2 Related Factor 2 (NFR2) response to Antioxidant Response Elements (ARE) (AID 2282992); details: HepG2 Attagene ARE/NRF2 reporter, transcription factor activity; actives raise or lower the signal;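 as to AC50: reporter mRNA level measured by RT-PCR and capillary electrophoresis fluorescence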
Summary of the method: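 Readout: reporter mRNA quantified by RT-PCR plus FAM-labelled primer extension, HpaI digestion and capillary electrophoresis, 24 h after dosing transfected HepG2 cells. Gain or loss of signal is fitted bidirectionally against DMSO baseline.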

[5] = ATG_Oct_MLP_CIS: Attagene CIS-FACTORIAL HepG2 Assay for human Octamer-Binding Transcription Factor (Oct) (AID 2282993); details: HepG2 Attagene cis-factorial Oct reporter, mRNA; actives raise or lower the signal
Summary of the method: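 Multiplexed cis-reporter assay in human liver HepG2 cells, 24 h incubation. Reporter RNA amplified and labelled, then resolved by capillary electrophoresis; DMSO serves as negative control and baseline.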

[6] = molecular target: Cellular tumor antigen p53 (Homo sapiens) (UniProt P04637); assay: ATG_p53_CIS: Attagene CIS-FACTORIAL HepG2 Assay for human p53 Transcription Factor (AID 2282994); details: HepG2 p53 cis-element reporter, Attagene mRNA; actives raise or lower the signal
Cellular tumor antigen p53 (Homo sapiens), sequence (P04637 whole entry, looked up): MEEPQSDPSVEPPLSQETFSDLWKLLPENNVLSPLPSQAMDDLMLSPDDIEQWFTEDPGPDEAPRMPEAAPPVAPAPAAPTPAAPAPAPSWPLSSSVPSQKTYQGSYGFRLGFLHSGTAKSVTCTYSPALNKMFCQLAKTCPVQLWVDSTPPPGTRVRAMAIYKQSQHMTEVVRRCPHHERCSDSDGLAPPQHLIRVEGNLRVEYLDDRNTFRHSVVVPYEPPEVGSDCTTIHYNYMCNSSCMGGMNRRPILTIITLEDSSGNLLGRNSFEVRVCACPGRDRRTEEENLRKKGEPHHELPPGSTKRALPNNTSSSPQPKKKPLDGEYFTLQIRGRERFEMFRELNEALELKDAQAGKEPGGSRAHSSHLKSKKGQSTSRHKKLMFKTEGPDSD
Summary of the method: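 Read-out: reporter mRNA by RT-PCR plus capillary electrophoresis with fluorescence detection. Human HepG2 liver cells carried transfected multi-reporter cis-element constructs, dosed 24 h. Gain or loss of signal fitted bidirectionally against DMSO control.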

[7] = BSK_3C_uPAR: BioMAP Diversity Plus: 3C Assay for Urokinase-type plasminogen activator receptor (uPAR) Biomarker Activity (AID 2282998); details: BioMAP 3C HUVEC, uPAR biomarker ELISA; actives raise or lower the signal
Summary of the method: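 Dose primary human umbilical vein endothelial cells, incubate 24 h, measure cell-surface uPAR by ELISA, then fit the signal in both directions against the DMSO negative control.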

[8] = BSK_3C_VCAM1: BioMAP Diversity Plus: 3C Assay for Vascular cell adhesion molecule 1 (VCAM1) Biomarker Activity (AID 2282999); details: BioMAP 3C HUVEC, VCAM1 ELISA, cytokine-stimulated; actives raise or lower the signal
Summary of the method: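 HUVEC primary cells, 24 h compound exposure; VCAM-1 by ELISA; gain/loss of signal fitted bidirectionally vs DMSO baseline.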

[9] = molecular target: Myc proto-oncogene protein (Homo sapiens) (UniProt P01106); assay: ATG_Myc_CIS: Attagene CIS-FACTORIAL HepG2 Assay for human Myelocytomatosis (Myc) Proto-Oncogene Transcription Factor (AID 2282990); details: HepG2, Attagene cis-reporter transcription factor activity; actives raise or lower the signal
Myc proto-oncogene protein (Homo sapiens), sequence (P01106 whole entry, looked up, the tested form may be a part): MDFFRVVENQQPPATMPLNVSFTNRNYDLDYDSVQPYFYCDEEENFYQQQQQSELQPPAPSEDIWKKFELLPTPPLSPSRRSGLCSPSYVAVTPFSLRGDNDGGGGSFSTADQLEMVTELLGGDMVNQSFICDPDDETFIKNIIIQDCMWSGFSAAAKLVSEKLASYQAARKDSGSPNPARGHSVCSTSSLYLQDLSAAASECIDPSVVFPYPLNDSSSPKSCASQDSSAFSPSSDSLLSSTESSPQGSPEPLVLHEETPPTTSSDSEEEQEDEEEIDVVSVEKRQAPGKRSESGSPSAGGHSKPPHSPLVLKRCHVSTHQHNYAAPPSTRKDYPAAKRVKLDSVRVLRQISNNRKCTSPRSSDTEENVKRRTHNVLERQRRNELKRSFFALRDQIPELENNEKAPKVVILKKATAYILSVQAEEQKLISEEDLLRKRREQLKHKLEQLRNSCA
Summary of the method: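 Fluorescence intensity of reporter-specific cDNA fragments, separated by capillary electrophoresis, gives the signal. Transfected HepG2 cells carrying cis-promoter reporter constructs are incubated with compound for 24 h; DMSO serves as baseline.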

[10] = BSK_3C_TissueFactor: BioMAP Diversity Plus: 3C Assay for Tissue Factor Biomarker Activity (AID 2282997); details: BioMAP 3C HUVEC, tissue factor biomarker readout; actives raise or lower the signal
Summary of the method: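 Tissue factor on primary human umbilical vein endothelium was read by ELISA 24 h after dosing, gain or loss relative to DMSO. Cytotoxicity ran alongside via SRB (0.1%, TCA-fixed, 560 nm).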

Measured: AC50

C[N+](C)(C)CCCNS(=O)(=O)C(F)(F)C(F)(F)C(F)(F)C(F)(F)C(F)(F)C(F)(F)C(F)(F)C(F)(F)F
active: [7] 20.7 µM
inactive: [1] | [2] | [3] | [4] | [5] | [6] | [7] | [8]

CC=CC(=O)OCC(C)C
inactive: [1] | [2] | [3] | [4] | [5] | [6]

C=C(C)C1CC=C(C)CC1 (configuration not stated)
inactive: [1] | [2] | [4] | [5] | [6]

CCCCCCOc1ccc(N)cc1
active: [1] 100 µM | [4] 100 µM
inactive: [2] | [9] | [6]

O=C(O)C1CCC(C(=O)O)CC1 (configuration not stated)
inactive: [1] | [2] | [4] | [5] | [6]

C=CC(=O)NCOCCCC
active: [4] 66.5 µM
not listed: [3] | [6] | [9]
inactive: all other assays above

CCC(C)C(=O)OCCc1ccccc1 (configuration not stated)
inactive: [1] | [2] | [3] | [4] | [6]

CCOC(=O)/C=C\C(=O)OCC
active: [4] 11.4 µM
not listed: [9]
inactive: all other assays above

O=C(O)CCC(=O)O
inactive: [2] | [9] | [3] | [4]

C1CNCCN1
not listed: [2] | [5] | [10]
inactive: all other assays above

O=C(O)/C=C/c1ccccc1
inactive: [1] | [9] | [3] | [4] | [5] | [6]

CO[Si](C)(C)OC
active: [9] 158 µM
inactive: [1] | [3] | [4] | [5] | [6]

COc1ccc(C(=O)c2ccccc2)c(O)c1
active: [3] 168 µM | [4] 100 µM
not listed: [2] | [10]
inactive: all other assays above

CC(c1cc(C(C)(C)C)cc(C(C)(C)C)c1O)c1cc(C(C)(C)C)cc(C(C)(C)C)c1O
not listed: [2] | [10]
inactive: all other assays above

O=C(O)CC(C(=O)O)S(=O)(=O)O (configuration not stated)
inactive: [1] | [9] | [4] | [6]

CC(=O)c1ccccc1O
inactive: [1] | [9] | [3] | [4] | [5] | [6]

CCC[Si](OC)(OC)OC
inactive: [1] | [2] | [4] | [6]

CN1CCN(C)CC1
inactive: [1] | [9] | [3] | [4] | [6]

Nc1ccc(Cl)c(N)c1
inactive: [1] | [9] | [3] | [4] | [5]

CCN(CC)c1cccc(C)c1
inactive: [1] | [3] | [4] | [5] | [6]

CC1CC(=O)CC(C)(C)C1 (configuration not stated)
inactive: [1] | [9] | [4] | [5] | [6]

O=C(Oc1ccccc1)c1ccccc1O
inactive: [1] | [9] | [4] | [5]

CC(C)C(=O)OCCOc1ccccc1
inactive: [1] | [9] | [3] | [4] | [5] | [6]

C=Cc1ccc(OC(C)=O)cc1
active: [4] 6.87 µM
inactive: [1] | [3] | [6]

CCOC(=O)OC(=O)OCC
inactive: [1] | [9] | [3] | [4] | [5] | [6]

CCOC(=O)c1ccc(C)cc1
inactive: [1] | [9] | [3] | [4] | [5] | [6]

Clc1cc(Cl)c(Cl)c(Cl)c1Cl
active: [10] 3.97 µM
not listed: [2] | [3]
inactive: all other assays above

CCc1occc(=O)c1O
inactive: [1] | [9] | [3] | [4] | [6]

CCC1(C)C(=O)N(Cl)C(=O)N1Cl (configuration not stated)
active: [4] 27.1 µM | [5] 27.4 µM
not listed: [2] | [10]
inactive: all other assays above

CC(C=O)c1ccccc1 (configuration not stated)
inactive: [1] | [9] | [3] | [4] | [5] | [6]

CCOC(=O)[C@H](O)[C@@H](O)C(=O)OCC
inactive: [1] | [9] | [3] | [4] | [5] | [6]

Oc1ccc(-c2ccccc2)c(Cl)c1
active: [4] 22.7 µM | [5] 52.3 µM
inactive: [1] | [9] | [3] | [6]

C=C1C[C@H]2[C@@H]3C=C(C)C4=CC(=O)CC[C@]4(C)[C@H]3CC[C@]2(C)[C@@]1(OC(C)=O)C(C)=O
active: [1] 88.1 µM | [3] 63 µM | [4] 42.1 µM
inactive: [9] | [5] | [6]

O=C(O)c1ccc2c(c1)C(=O)OC2=O
inactive: [1] | [9] | [4] | [5] | [6]

Nc1ccc(O)c([N+](=O)[O-])c1
active: [3] 37.2 µM | [4] 57.9 µM
inactive: [1] | [9] | [5]

N=C1C=CC(=C(c2ccc(N)cc2)c2ccc(N)cc2)C=C1
active: [1] 100 µM | [4] 9.02 µM | [6] 33.4 µM
inactive: [9] | [5]

CC(C)COC(=O)CC(C(=O)OCC(C)C)S(=O)(=O)O (configuration not stated)
inactive: [1] | [9] | [3] | [4] | [5] | [6]

CCCCNS(=O)(=O)c1ccccc1
inactive: [1] | [9] | [3] | [4] | [6]

O=C(Oc1ccccc1)c1ccccc1C(=O)Oc1ccccc1
active: [4] 30.7 µM
not listed: [2] | [3] | [10]
inactive: all other assays above

O=C1CCCCC1C1CCCCC1 (configuration not stated)
inactive: [2] | [9] | [3] | [4] | [5]

C=CC(C)(CCC=C(C)C)OC(=O)C=Cc1ccccc1 (configuration not stated)
active: [4] 32.9 µM
inactive: [1] | [3] | [5] | [6]

CC1C(C)(C)C2=C(C(=O)CCC2)C1(C)C (configuration not stated)
inactive: [1] | [9] | [3] | [4] | [6]

O=S(=O)(O)c1ccc(Nc2nc(Nc3ccc(C=Cc4ccc(Nc5nc(Nc6ccc(S(=O)(=O)O)cc6)nc(N(CCO)CCO)n5)cc4S(=O)(=O)O)c(S(=O)(=O)O)c3)nc(N(CCO)CCO)n2)cc1
inactive: [1] | [9] | [3] | [4] | [5] | [6]

CC(=O)OCc1ccccc1
inactive: [1] | [9] | [4]

COCC(=O)O
inactive: [1] | [3] | [4] | [5] | [6]

CC(C)(C)NC(=O)[C@H]1CC[C@H]2[C@@H]3CC[C@H]4NC(=O)C=C[C@]4(C)[C@H]3CC[C@]12C
active: [4] 100 µM | [6] 38.7 µM
inactive: [9] | [3] | [5]

O=C1CCCN1C1CCCCC1
inactive: [2] | [9] | [3] | [4] | [5]

C=CC(=O)O[C@H]1C[C@@H]2CC[C@@]1(C)C2(C)C
active: [9] 167 µM | [3] 181 µM | [4] 32.1 µM
inactive: [2] | [5] | [6]

c1ccc2c(c1)[nH]c1ccccc12
inactive: [2] | [4] | [5] | [6] | [7] | [8]

CCCCCCC=O
not listed: [1] | [10]
inactive: all other assays above

CCCCOCCOCCOC(C)=O
inactive: [2] | [9] | [4] | [5] | [6]

O=S(=O)(O)c1ccc(N=Nc2c(O)ccc3ccccc23)cc1
active: [4] 34.1 µM
inactive: [2] | [9] | [5] | [6]

CC(C)(c1ccccc1)c1ccc(Nc2ccc(C(C)(C)c3ccccc3)cc2)cc1
inactive: [2] | [9] | [3] | [4] | [5] | [6]

CCCCOCC(C)O (configuration not stated)
inactive: [2] | [9] | [4] | [5] | [6]

CCCCC1CCC(=O)O1 (configuration not stated)
inactive: [2] | [9] | [3] | [4] | [6]

CCc1cccc(C)c1N(C(=O)CS(=O)(=O)O)C(C)COC (configuration not stated)
not listed: [1] | [9]
inactive: all other assays above

CC(C)CC(=O)OCc1ccccc1
inactive: [2] | [9] | [3] | [4] | [5] | [6]

C[Si]1(C)O[Si](C)(C)O[Si](C)(C)O[Si](C)(C)O[Si](C)(C)O1
inactive: [2] | [9] | [3] | [4] | [5] | [6]

Cc1c(Cl)cccc1Cl
inactive: [9] | [3] | [4] | [5]

CCCCC1C(=O)N(c2ccccc2)N(c2ccccc2)C1=O
active: [4] 6.46 µM | [7] 10.2 µM
not listed: [1]
inactive: all other assays above

CC1=CP(=O)(c2ccccc2)CC1 (configuration not stated)
inactive: [2] | [9] | [3] | [4] | [5] | [6]

CC(=O)OCCc1ccccc1
inactive: [2] | [9] | [4] | [5] | [6]

CCCCCC[C@@H](O)C/C=C\CCCCCCCC(=O)OCC(O)CO (some centres not stated)
inactive: [2] | [5]
active: [9] 162 µM | [4] 87.9 µM | [6] 181 µM
